Calls of active or inactive are those of the source. How the source made its calls: active means hit-call score of the fitted dose curve at least 0.9, where 1 is the maximum; inactive means score below 0.9.

The assay in a line: CCTE_Harrill_HTTr_Apoptosis_MCF7: CCTE's 6-hour Apoptosis Assessment for the High-Throughput Transcriptomics (HTTr) Platform, in MCF-7 cells cultured in DMEM + 10% fetal bovine serum, Harrill Lab (AID 2284011). An excerpt: This is a cell-based assay that evaluates apoptosis using high content imaging to evaluate activation of caspase-3/7 using the CellEvent Caspase 3/7 Green detection reagent in 384-well format.One of seven assay components measured from the CCTE_Harrill_HTTr_Apoptosis assay. This was part of a full screening experiment. This is a cell-based assay that evaluates apoptosis in MCF-7 cells cultured in DMEM + 10% fetal bovine serum. High content imaging is used to evaluate activation of caspase-3/7 using the CellEvent Caspase 3/7 Green detection reagent. Measurements are taken at 6 hours after chemical dosing in 384-well format.The assay component endpoint CCTE_Harrill_HTTr_Apoptosis_MCF7 was analyzed with bidirectional fitting relation to DMSO as the negative control and baseline of activity. Using a type of viability reporter, gain-of-signal activity can be used to evaluate activation of caspase-3/7 using the CellEvent Caspase 3/7 Green detection reagent to understand changes in apoptosis. To generalize the intended target to other relatable targets, this assay endpoint is annotated to cell cycle, where the subfamily is apoptosis.
Chemicals were tested in MCF7 cells in an eight point dilution series with a six hour exposure duration.
With `c1ccc2cnccc2c1`, the result was inactive.
In the case of `COc1cc(O)c(C(=O)c2ccccc2)cc1S(=O)(=O)O` it was “inactive”; in that of `CC(=O)CC(=O)Nc1ccccc1C`, “inactive”.
In the case of `O=C(OCc1ccccc1)c1ccc(O)cc1` it was “inactive”.
In the case of `CC(=O)c1ccccc1O` it was “inactive”; in that of `COC(=O)C=Cc1ccccc1`, “inactive”; in that of `C=C1C[C@H]2[C@@H]3C=C(C)C4=CC(=O)CC[C@]4(C)[C@H]3CC[C@]2(C)[C@@]1(OC(C)=O)C(C)=O`, “inactive”.
As to `C=C[C@@]1(C)CC(=O)[C@]2(O)[C@@]3(C)[C@@H](O)CCC(C)(C)[C@@H]3[C@H](O)[C@H](OC(C)=O)[C@@]2(C)O1`, the outcome was inactive.
In the case of `Clc1cc(Cl)c(Cl)c(Cl)c1Cl` it was “inactive”; in that of `O=C(O[C@@H]1Cc2c(O)cc(O)cc2O[C@@H]1c1cc(O)c(O)c(O)c1)c1cc(O)c(O)c(O)c1`, “inactive”.
In the case of `CC(C)CO` it was “inactive”; in that of `CCCc1ccc(O)c(OC)c1`, “inactive”; in that of `CC(C)=CCl`, “inactive”.
In the case of `Nc1ncnc2nc[nH]c12` it was “inactive”; in that of `COc1ccc(-c2coc3cc(O)cc(O)c3c2=O)cc1`, “inactive”; in that of `Oc1ccc(/C=C/c2cc(O)cc(O)c2)cc1`, “inactive”.
For the compound `Cn1ccnc1`, the outcome was inactive.
In the case of `Cc1noc(NS(=O)(=O)c2ccc(N)cc2)c1C` it was “inactive”; in that of `C=C(C)[C@@H]1CC=C(C)CC1`, “inactive”; in that of `CCCCCCCCCCCCC`, “inactive”.
For `Nc1ccc(C(=O)O)cc1`, the outcome was inactive.
Turning to `CC(C)(O)Cc1ccccc1`, the result was inactive.
In the case of `CCCCCCCC(=O)OCC(COC(=O)CCCCCCC)OC(=O)CCCCCCC` it was “inactive”; in that of `Cc1c[nH]c(=O)[nH]c1=O`, “inactive”.
As to `CC12CCC(CC1)C(C)(C)O2`, the outcome was inactive.
With `Oc1ccc(-c2ccccc2)c(Cl)c1`, the result was inactive.
In the case of `CC(=O)CCC=C(C)C` it was “inactive”; in that of `N#Cc1ccc(C(c2ccc(C#N)cc2)n2cncn2)cc1`, “inactive”; in that of `CCOC(=O)/C=C\C(=O)OCC`, “inactive”.
With `CCC(C)C(=O)OC` (stereo not given), the result was inactive.
As for `O=C(O)C1CCC(C(=O)O)CC1` (stereo not given), the result was inactive.
In the case of `O=C(O)CCCC(=O)O` it was “inactive”.
Regarding `CC1=CCC(C(C)C)C=C1` (stereo not given), the outcome was inactive.
Regarding `CC(=O)CCC1=C(C)CCCC1(C)C`, the outcome was inactive.
In the case of `c1ccc2c(c1)[nH]c1ccccc12` it was “inactive”; in that of `CC(=O)/C=C/C1C(C)=CCCC1(C)C` (stereo not given), “inactive”; in that of `CCCCOCC(C)O` (stereo not given), “inactive”.
In the case of `CCCCCC(=O)OCC` it was “inactive”.
For `CC(C)(CO)C(O)C(=O)NCCCO` (stereo not given), the result was inactive.
In the case of `CC(=O)OCc1ccccc1` it was “inactive”.

These data come from PubChem BioAssay (EPA / NIEHS).
